NR2F2 inh: NR2F2 transcriptional activity inhibitors, primary screen, cell-based, luciferase reporter, HEK293T, luminescence. COUP transcription factor 2 (Homo sapiens), P24468. HEK293T NGFI-A luciferase reporter. inhibition, % at 8.6 µM. 0.7% of 370,000 active;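 active = inhibition above a per-plate cutoff, mean inhibition of test wells between control levels plus 3 SD, cut at about 38% in these data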;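 also: cells cotransfected with COUP-TFII expression vector driving the NGFI-A reporter; 0% = median of COUP-TF2 test wells and 100% = reporter-only cells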
NR5A2 inv ag: LRH-1 (NR5A2) inverse agonists, primary screen, cell-based, luminescence, HEK293T, StAR-luciferase reporter; Nuclear receptor subfamily 5 group A member 2 (Homo sapiens), O00482; LRH-1 transfected, 24 h; inhibition, % at 3.6 µM; 0.13% of 360,000 active; AID 602396, 2012;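 active = inhibition above the mean inhibition of all tested compounds plus 3 SD, cut at about 73% in these data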;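 also: 0% = DMSO wells and 100% = reporter-only cells lacking LRH-1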
NCOA1 inh: SRC1 coactivator transcriptional activity inhibitors, primary screen, cell-based, luminescence. Nuclear receptor coactivator 1 (Homo sapiens), Q15788. HEK293 GAL4-SRC1 luciferase reporter. inhibition, % at 3.6 µM. 0.12% of 360,000 active. AID 588354, 2011;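 active = inhibition above the campaign mean plus 3 SD, with each screening campaign given its own cutoff, cut at about 60% in these data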;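 also: 0% = DMSO treated cells and 100% = gossypol at 36 µM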
Gli-Sufu block: Gli-Sufu pathway antagonists, primary screen, luciferase luminescence, Sufu-KO-LIGHT cells, uHTS; inhibition, % at 5 µM; 0.74% of 340,000 active; Sufu-KO-LIGHT fibroblasts, Gli luciferase reporter luminescence;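 active = inhibition above about 55%, limit read from the data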;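 also: 0% = DMSO-treated cells and 100% = wells with medium but no cells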
SRC3 inh: SRC3 coactivator transcriptional activity inhibitors, primary screen, cell-based, luminescence. Nuclear receptor coactivator 3 (Homo sapiens), Q9Y6Q9. HEK293 GAL4-SRC3 luciferase reporter. inhibition, % at 3.6 µM. 0.17% of 360,000 active;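 active = inhibition above a per-campaign cutoff, the mean of all compounds plus 3 SD, cut at about 60% in these data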;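 also: 0% = DMSO-treated cells and 100% = gossypol-treated cells at 36 µM; higher means less SRC3-driven luciferase light from the GAL4 reporter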
SRC2 inh: inhibition of GAL4-SRC2 driven luciferase reporter, primary screen, SRC2 inhibitor project, cell-based, luminescence; Nuclear receptor coactivator 2 (Homo sapiens), Q15596; HEK293 GAL4-SRC2 luciferase reporter; inhibition, % at 9 µM; 0.17% of 370,000 active;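 active = inhibition above the mean inhibition of all tested compounds plus 3 SD, set per campaign, cut at about 52% in these data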;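 also: 0% = DMSO treated cells and 100% = cells given Gossypol at 36 µM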
Target sequence (Q15596 whole entry, looked up, the tested form may be a part): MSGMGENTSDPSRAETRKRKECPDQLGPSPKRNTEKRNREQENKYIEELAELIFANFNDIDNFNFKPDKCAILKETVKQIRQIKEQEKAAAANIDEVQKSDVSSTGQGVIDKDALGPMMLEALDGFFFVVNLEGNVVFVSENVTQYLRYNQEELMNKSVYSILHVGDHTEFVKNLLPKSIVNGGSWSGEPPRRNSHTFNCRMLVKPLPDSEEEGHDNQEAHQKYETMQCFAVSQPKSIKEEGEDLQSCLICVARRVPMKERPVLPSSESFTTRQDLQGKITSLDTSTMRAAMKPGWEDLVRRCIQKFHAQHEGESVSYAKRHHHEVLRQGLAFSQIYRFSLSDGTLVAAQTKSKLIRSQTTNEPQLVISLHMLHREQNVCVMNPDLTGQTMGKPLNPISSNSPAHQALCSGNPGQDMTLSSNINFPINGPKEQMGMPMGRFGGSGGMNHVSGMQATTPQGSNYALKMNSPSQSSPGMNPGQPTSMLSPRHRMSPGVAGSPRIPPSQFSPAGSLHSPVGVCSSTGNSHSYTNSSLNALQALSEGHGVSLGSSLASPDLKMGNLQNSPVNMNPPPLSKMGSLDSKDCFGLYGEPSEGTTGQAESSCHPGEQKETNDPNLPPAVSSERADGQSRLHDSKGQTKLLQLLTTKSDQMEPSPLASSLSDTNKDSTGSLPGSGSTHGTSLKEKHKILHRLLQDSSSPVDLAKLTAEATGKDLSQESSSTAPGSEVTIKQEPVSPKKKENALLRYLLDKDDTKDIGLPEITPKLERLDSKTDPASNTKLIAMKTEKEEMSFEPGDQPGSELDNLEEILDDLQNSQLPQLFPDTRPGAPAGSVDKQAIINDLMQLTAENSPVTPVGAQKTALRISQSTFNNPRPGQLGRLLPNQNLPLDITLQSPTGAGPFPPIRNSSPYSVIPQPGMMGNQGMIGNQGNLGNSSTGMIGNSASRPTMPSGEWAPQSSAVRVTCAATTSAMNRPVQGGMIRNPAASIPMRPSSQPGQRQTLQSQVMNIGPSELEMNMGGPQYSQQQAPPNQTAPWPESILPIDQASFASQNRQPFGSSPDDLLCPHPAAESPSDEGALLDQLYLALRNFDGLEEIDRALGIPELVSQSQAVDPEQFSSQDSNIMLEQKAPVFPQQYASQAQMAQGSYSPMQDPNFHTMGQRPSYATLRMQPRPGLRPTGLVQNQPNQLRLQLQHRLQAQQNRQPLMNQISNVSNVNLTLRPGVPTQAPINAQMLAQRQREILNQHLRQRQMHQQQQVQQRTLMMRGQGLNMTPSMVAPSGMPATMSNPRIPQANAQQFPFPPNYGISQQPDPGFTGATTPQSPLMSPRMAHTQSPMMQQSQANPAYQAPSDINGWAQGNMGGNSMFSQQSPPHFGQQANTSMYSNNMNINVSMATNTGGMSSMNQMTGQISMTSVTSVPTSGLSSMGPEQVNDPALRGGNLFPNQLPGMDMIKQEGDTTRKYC
VP16 Luc counter: Gal4-VP16 luciferase reporter inhibitors, counter-screen for COUP-TFII antagonist project, cell-based, luminescence, HEK293; shares compounds with NR2F2 inh; inhibition, % at 8.5 µM; 25% of 2,500 active; in the data active = inhibition above about 13%
NR2F2 inh conf: NR2F2 transcriptional activity inhibitors, confirmation, cell-based, luciferase reporter, HEK293, triplicate; shares compounds with NR2F2 inh; HEK293 NGFI-A luciferase reporter, luminescence; inhibition, % at 8.5 µM; 45% of 2,500 active;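 active = mean inhibition over three repeats above a set limit taken from the earlier primary screen, cut at about 38% in these data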;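 also: 100% = cells given the luciferase reporter alone without the COUP-TF2 vector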
Starred values were filed as active, the others as inactive; . = no result shown. This is a sample that favours compounds with a hit; in the whole collection about 1.3% have one here.

SMILES	NR2F2 inh	NR5A2 inv ag	NCOA1 inh	Gli-Sufu block	SRC3 inh	SRC2 inh	VP16 Luc counter	NR2F2 inh conf
COc1ccccc1NS(=O)(=O)c1ccc(C)c(NC(=O)c2ccc(S(=O)(=O)N3CCCCCC3)cc2)c1	41*	-20	13	37	26	14	2	29
Fc1ccc(NC(=S)NNc2ncc(C(F)(F)F)cc2Cl)c(F)c1	58*	34	38	25	55	17	20*	36
CC(C)CC[n+]1ccccc1/C=C/c1ccc(N(C)C)cc1	86*	91*	57	88*	76*	16	26*	85*
c1ccc(-c2nc(-c3ccncc3)no2)cc1	-42	-90	-75	-76	-56	-66	.	.
S=C(NCC1(c2ccccc2)CCCC1)Nc1ccccc1	42*	14	-7	10	18	12	4	8
C[C@H]1COc2cc(Br)ccc2S(=O)(=O)N1Cc1cn(Cc2ccccc2)nn1	0	.	.	.	.	2	.	.
COC[C@H]1CCCN1c1cccc2c1S(=O)(=O)N(C1CC1)CC[C@@H](C)O2	9	.	.	.	.	-30	.	.
O=S(=O)(C/C(=C/CO)S(=O)(=O)c1ccccc1)c1ccccc1	76*	-59	-99	27	-39	72*	38*	58*
COC(=O)C[C@H]1CC[C@@H]2[C@@H](COc3ccc(NC(=O)Nc4ccccc4OC)cc3C(=O)N2C)O1	18	.	.	.	.	13	.	.
Cc1c(P(=S)(c2ccccc2)c2ccccc2)[n+]2ccccc2n1C/C=C/c1ccccc1	38*	47	29	.	49	-43	5	4
O=C(COC(=O)c1cc(S(=O)(=O)N2CCOCC2)ccc1F)NCc1ccc2c(c1)OCO2	47*	5	-11	-1	-4	44	-8	-8
CCCCN1C(C)=CC(=C2C(=O)c3ccccc3C2=O)C=C1C	-60	-110	-128	-42	-70	-93	.	.
COc1ccc(C=NNc2nc3ccccc3s2)cc1	-39	-97	-108	-101	-106	-39	.	.
N#Cc1ccc(-c2ccc(OCC(=O)Nc3cccnc3)cc2)cc1	47*	37	-15	-2	-8	53*	-4	23
CCc1nc2ccc(C(=O)Nc3cc(-c4ccccc4)ccc3OC)cn2c1N(C)Cc1nccs1	50*	-14	13	.	15	9	6	21
CC[C@@H](CCCc1ccc(F)cc1)CN(Cc1ccc(OC)cc1)S(=O)(=O)c1ccc(C)cc1	8	.	.	.	.	25	.	.
CC(C)(C)C(=O)Nc1ccc(NC(=O)c2ccco2)nc1	84*	75*	79*	80*	78*	82*	78*	95*
O=C(O)COc1ccccc1/C=N/NC(=O)CSc1nc2ccccc2s1	15	4	-5	4	13	1	.	.
Cc1cc(C)c(/C=N/NC(=O)c2nnn(-c3nonc3N)c2CN2CCC(C)CC2)c(C)c1	0	13	3	35	9	12	.	.
COC(=O)[C@H]1C[C@@]2(N3CCCCC3)c3ccccc3N(S(=O)(=O)c3ccccc3)[C@H]2N1	8	.	.	.	.	-15	.	.
CC1CCN(C2=NC(=O)/C(=C/c3ccccc3F)S2)CC1	63*	29	28	12	44	54*	-117	-46
CCOc1ccccc1N1CCN(Cc2cccc(OC)c2O)CC1	6	21	8	1	9	-1	.	.
COc1cccc(CN(C)C(=O)c2cccc(S(=O)(=O)N3CCN(c4ccccc4)CC3)c2)c1OC	52*	3	4	23	32	-1	-1	21
C#CCNC(=O)C[C@H]1C[C@@]2(C(=O)OC)C(=C[C@H](C(C)(C)C)O[C@@H]2C)N(Cc2ccco2)C1=O	-6	.	.	.	.	-25	.	.
CC(=O)OCCN1c2ccccc2Sc2cnccc21	37*	-12	21	.	36	37	-5	12
SMILES	NR2F2 inh	NR5A2 inv ag	NCOA1 inh	Gli-Sufu block	SRC3 inh	SRC2 inh	VP16 Luc counter	NR2F2 inh conf
COC(=O)c1cc2c(c3c4cc(F)ccc4n(S(=O)(=O)c4ccc(C)cc4)c13)C(=O)N(Cc1ccc(N(C)C)cc1)C2	8	.	.	.	.	-7	.	.
Cc1ccc(Cn2nnc3c2-c2ccccc2S(=O)(=O)N(C2CC2)C3)cc1	-3	.	.	.	.	-12	.	.
CCN1CCN(C(=O)c2c(-c3ccccc3)noc2C)CC1	-2	5	-76	26	-2	4	.	.
O=C1N(c2ccccc2)C[C@@H]2C[C@@H](c3cc4ccccc4o3)N3CCC[C@@]123	80*	95*	90*	76*	88*	54*	9	74*
C[C@@H]1OC(C2CCCCC2)N(C)[C@H]2C[C@H]3c4[nH]c5cccc(-c6cccc(F)c6)c5c4CCN3C(=O)[C@@H]12 (stereo partly specified)	2	.	.	.	.	-4	.	.
COc1ccc(-c2cc(C)no2)cc1S(=O)(=O)N1CCN(c2cccc(C)c2)C(C)C1 (stereo unspecified)	52*	13	0	11	5	18	11	54*
CN(C)C(CNC(=O)c1ccc(Cl)c(S(=O)(=O)N2CCCCCC2)c1)c1ccccc1 (stereo unspecified)	63*	29	11	24	19	9	-1	35
O=S(=O)(CC1NCc2ccccc21)NCCc1ccccc1 (stereo unspecified)	-70	.	.	.	.	-18	.	.
CCOC(=O)C1CCN(C(=O)C(Cc2ccc3c(c2)OCO3)NC(C)=O)CC1 (stereo unspecified)	-13	.	.	.	.	-7	.	.
CCOC(=O)c1cnc(-n2nc(C)cc2C)nc1NCc1ccc2c(c1)OCO2	14	7	9	2	4	-22	.	.
Cc1cccc(OCC(=O)Nc2ccc3c(c2)nc(CCN2CCN(c4ccccn4)CC2)n3C)c1	52*	17	5	53	9	30	2	36
Cc1cc(Oc2ccc(N)cn2)cc(C)c1Cl	38*	9	4	7	-12	15	8	12
COC(=O)C1CN(Cc2cn(Cc3ccc(OC)cc3)nn2)CCS(=O)(=O)N1Cc1ccc(OC)cc1 (stereo unspecified)	8	.	.	.	.	4	.	.
